About 83,000 compounds went through this panel and 20% of them were active in at least one assay; those are over-represented in the sample as a whole.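 Results are percent growth after 48 hours of single-concentration exposure. 100 means growth as in untreated cells, lower positive values show inhibition; negative values down to -100 show cell death.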 Values without a mark were called inactive. Active and inactive are the calls of the source. Rule for the calls: active = growth percent below 10; inactive = the rest.

The test system of this assay is HL-60(TB) leukemia. The experiment in a line: NCI-60 one-dose screen, 48 h (100 = growth as untreated, 0 = no growth, -100 = all killed). Particulars: 10 µM unless noted.
As to `CC(=O)NC(C)(C)C(=O)N1CCC[C@H]1C(=O)NC(C)(C)C(=O)N[C@@H](C)C(=O)NC(C)(C)C(=O)N[C@@H](C)C(=O)N[C@@H](CCC(N)=O)C(=O)NC(C)(C)C(=O)N[C@H](C(=O)NC(C)(C)C(=O)NCC(=O)N[C@@H](CC(C)C)C(=O)NC(C)(C)C(=O)N1CCC[C@H]1C(=O)N[C@H](C(=O)NC(C)(C)C(=O)NC(C)(C)C(=O)N[C@@H](CCC(N)=O)C(=O)N[C@@H](CCC(N)=O)C(=O)N[C@H](CO)Cc1ccccc1)C(C)C)C(C)C`, the growth is 95.6% [4.25 µM].

Take `C#Cc1nc(C2=C(C)/C(=N/OCc3ccccc3)CC2)cs1`: the growth is -54.1% (active). As for `COCCC[C@H]1O[C@@](O)([C@H](C)[C@@H]2CC(OC)C(O)/C=C(C)/C=C(C)/C=C(\C)C(OC3O[C@@H](C)[C@H](O)C(O)[C@@H]3O)C(C)/C=C(C)/C=C(OC)/C=C(\C)C(=O)O2)C(OC)C(O)[C@]1(C)O[C@H]1C[C@@H](O)[C@H](O[C@H]2C[C@](C)(O)[C@H](O)C(C)O2)C(C)O1` (some centres not stated), the figure is 36%. As for `COc1ccc(/C=N/NC(=O)CSc2nc(-c3cnccn3)cc(-c3cccs3)c2C#N)cc1OC`, the figure is 101%. For `O=C(NCCCNc1cc(-c2cn(-c3ccccc3)nc2-c2cccc(O)c2)ccn1)Nc1ccc(F)cc1`, the growth was 1.09% (active). Then `CNC(=O)c1cc(N2CCc3cc(NC(=O)Nc4ccc(N5CCOCC5)c(C(F)(F)F)c4)ccc32)ccn1`, with 13%. As for `CCOC(=O)c1c(NC(=O)c2ccc(C(F)(F)F)cc2)sc2c(CN3CCN(C)CC3)c(O)ccc12`, the figure is -36.8% (active).

The record behind these values is PubChem BioAssay (NCI).
